Measurements from PubChem BioAssay (NCATS).
Records with an inconclusive call do not appear. Calls of active or inactive are those of the source. Calls follow the shape of the dose curve; as a rule, active = well fitted inhibition curve with a large enough effect; inconclusive = small, poorly fitted or top-dose-only effect; inactive = flat fitted curve, though single readings scatter.

test: qHTS for Inhibitors of Plasmodium falciparum (DD2) proliferation (AID 504314);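 as to activity, negative = inhibition: parasite DNA measured by SYBR Green fluorescence after red cell lysis; plate controls were DMSO vehicle for no effect and artemisinin wells for full effect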; conditions: P. falciparum Dd2 in erythrocytes, SYBR Green growth, 72 h; series mostly up to 6.11 µM; activity, negative = inhibition: at the top concentration
Method in brief: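 Quantitative HTS growth inhibition: SYBR Green I binding to parasite DNA after 72 h drug exposure of infected erythrocytes (0.3% parasitemia, 2.5% hematocrit). Signals normalized per plate to inhibitor and vehicle wells.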
Potency is read from the fitted curve at half-maximal effect.

SMILES	Potency	activity, negative = inhibition
COC(=O)C1=C(C)N(Cc2ccccc2)C(=NCCc2ccccn2)NC1c1cccc(C(F)(F)F)c1 (centres undefined)	948 nM (active)	
CC(=O)C1=C(C)N(Cc2ccco2)C(=O)NC1c1ccccc1 (centres undefined)		-5.92% (inactive)
CC(=O)C1=CN(CCc2c[nH]c3ccccc23)C(=O)NC1c1ccccc1 (centres undefined)		-11.8% (inactive)
CCN1C(=NCc2ccc(OC)cc2)N[C@@H](CCc2ccccc2)[C@H](C(=O)NCc2ccc(OC)cc2)[C@H]1C		-9.23% (inactive)
C[C@@H]1CC[C@H]2C(=O)N(Cc3cccc([N+](=O)[O-])c3)C[C@@H](O)CN2[C@@H]1c1ccc(Br)cc1		-8.97% (inactive)
C=C(C(C)=O)C(O)c1ccc(C(F)(F)F)cc1 (centres undefined)		-3.69% (inactive)
COC(=O)[C@H]1[C@@H](c2ccccc2)NC(=O)N(CCc2cc(OC)c(OC)c(OC)c2)[C@@H]1C		-9.3% (inactive)
CC(C)OC(=O)[C@@H]1CC[C@H](C)[C@@H](CCC[C@@H]2CC=C[C@H](CC#N)O2)O1		-1.43% (inactive)
COc1ccc2c(c1)[C@H](C=Cc1ccccc1)[C@@H]([C@H](O)CO)O2		-10.8% (inactive)
COCCN1C(=O)CC[C@@]23C1=NC(C(=O)OC)=C(C(=O)OC)[C@@H]2N(CC=C(C)C)c1ccccc13		-3.64% (inactive)
CON(C)C(=O)c1nnc2c3ccccc3n(S(=O)(=O)c3ccc(C)cc3)c2n1		-1.2% (inactive)
CCOC(=O)C(C)=NNC(C)=O		1.1% (inactive)
COc1ccc2c(c1)[C@@]1(OCCC=C[C@@H]1C)C(=O)N2Cc1ccc(Br)cc1		-7.55% (inactive)
CCCCCCCc1cc2ccccc2c2c(C=O)c(CCCC)c(C(=O)OC)n12		-12.3% (inactive)
CC(CCN1CCc2nc(-c3ccccc3)c(-c3ccccc3)cc2C1)=NOC[C@@H](O)COCc1ccco1		-11.1% (inactive)
C=C(C(C)=O)C(O)c1ccccc1 (centres undefined)		-10.2% (inactive)
CC(CCC(=O)OC[C@H]1O[C@H](C#Cc2ccccc2)C=C[C@H]1Oc1ccc(C)cc1)=NO[C@H](C)c1cn([C@H](CO)Cc2ccccc2)nn1		-3.35% (inactive)
O=C(C=NO)NCCCCNC(=O)C=NO		2.38% (inactive)
COC[C@@H](OC(C)=O)[C@H]1OCc2ccccc2[C@@H]1C=Cc1ccccc1		-13.2% (inactive)
CCN1C(=NCCc2cccnc2)N[C@H](CCc2ccccc2)[C@H](C(=O)OC)[C@H]1C		-7.12% (inactive)

SMILES	Potency	activity, negative = inhibition
CCCCc1nc2c(c3c1C[C@H](C)OC3)CN(C(=O)Cc1cccs1)CC2	inactive	
CC(CCN1CCCCc2nc(C)c(C)cc21)=NO[C@H](C)c1cn([C@H](CO)Cc2ccccc2)nn1		-8.42% (inactive)
CC(C)[C@@H](OCc1ccccc1)[C@H](C)C=NOC[C@@H](C)[C@H](OCc1ccccc1)C(C)C		-15.6% (inactive)
CCOC(=O)CN1C(=O)NC(c2ccc(Br)cc2)C(C(=O)OC)=C1C (centres undefined)		-2.74% (inactive)
COC(=O)CC=C1c2ccc(F)cc2[C@@H](OC)[C@@H]1C		-10.4% (inactive)
CC(=O)OC[C@H]1O[C@H](CCON=C(C)CCN2CCCCc3nc(C)c(C)cc32)C=C[C@H]1OC(C)=O		-5.9% (inactive)
COC[C@@H](O)[C@H]1OCc2ccccc2[C@H]1C=Cc1ccccc1		-8.3% (inactive)
COC(=O)C1=C(C(=O)OC)[C@@H]2N(C)c3ccccc3[C@@]23CCC(=O)N(CCCOC(C)C)C3=N1		-8.15% (inactive)
C#CCN1C(=O)[C@@]2(CC(C)=CC[C@@H](C)O2)c2ccccc21		-4.43% (inactive)
COc1ccc(-c2ccc3c(n2)CCCN3CC(O)CN2CCCc3nc(C)c(C)cc32)cc1 (centres undefined)		-5.36% (inactive)
C=CCOC(=O)N[C@H](c1ccc2ccccc2c1)[C@H](C)C=CCC(=O)OC		2.03% (inactive)
COC(=O)[C@@]1(C=C[C@@H](C)[C@H](OC)c2ccccc2Br)[C@@H]2OCCC[C@@H]21		-8.03% (inactive)
C=CCN1c2ccccc2[C@]23CCC(=O)N(Cc4ccco4)C2=NC(C(=O)OC)=C(C(=O)OC)[C@H]13		-4.69% (inactive)
COc1ccc(C(=O)CC(=O)c2c(O)cc(OC)cc2OC)cc1		2.43% (inactive)
COC(=O)CCC(=O)OC1(C)C(=O)C=C2C=C(C3CC3)N(Cc3ccco3)C=C2C1=O (centres undefined)		0.997% [at 1.12 µM] (inactive)
C#CCN1C(=O)CC[C@@]23C1=NC(C(=O)OC)=C(C(=O)OC)[C@@H]2N(CC=C(C)C)c1ccccc13		-10.1% (inactive)
CCCCCCCC1=Cc2ccc(F)cc2C(C(C(C)=O)C(=O)OC)N1C(=O)OC (centres undefined)	inactive	
COC1=C[C@H](C(=O)NCc2ccc(OC)cc2)C(C)C(c2ccccc2)CC1=O (some centres undefined)		-7.15% (inactive)
CCN1C(=O)NC(CCc2ccccc2)C(C(C)=O)=C1C (centres undefined)		-8.38% (inactive)
